Experimental data from PubChem BioAssay (Tox21).
Inconclusive results are not listed. Values without a mark were called inactive. Calls of active or inactive are those of the source. Calls follow the shape of the dose curve; as a rule, active = well fitted curve in the direction sought with a large enough effect in the repeat runs; inconclusive = weak or mixed curves; inactive = no such curve, though single readings can be large; an effect the other way counts as inactive or inconclusive.

Test: qHTS RealTime-Glo MT Cell Viability Assay in HepG2 cells - 0 hour (AID 1224889); also: nearly all actives have a fitted effect of over 50% in size; also: potency is read from the fitted curve at half-maximal effect
Conditions: RealTime-Glo luminescence; series mostly up to 76.8 µM; activity change, negative = cytotoxicity: at the top concentration
Procedure, shortened: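 qHTS, HepG2, 600 cells/well, RealTime-Glo (NanoLuc + prosubstrate) added with cells; 5 h preincubation; DMSO compound addition; 37 C; luminescence at 0/8/16/24/32/40 h.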
% is scaled to controls: 0 for no effect and ±100 for the full control effect.

Row | SMILES | activity change, negative = cytotoxicity | Potency
1 | Nc1nc(-c2ccccc2)c(Br)c(=O)[nH]1 | -0.344% [at 35.3 µM] | –
2 | CC1=C(C(=O)O)N2C(=O)[C@@H](NC(=O)[C@H](N)C3=CCC=CC3)[C@H]2SC1 | 1.18% [at 35.3 µM] | –
3 | Nc1nnnn1-c1ccccc1 | 3.42% [at 35.3 µM] | –
4 | C[C@]12CCC(=O)C=C1CC[C@H]1[C@@H]3CC[C@](O)(C(=O)CO)[C@@]3(C)C[C@H](O)[C@@]12F | – | 2.13 µM (active)
5 | C=C(C)[C@@H]1CC=C(C)CC1 | 8.39% | –
6 | CCCSSCCC | 3.65% | –
7 | CCC(=O)Oc1ccc2c(c1)CC[C@@H]1[C@@H]2CC[C@@]2(C)[C@H]1C[C@@H](OC(=O)CC)[C@@H]2OC(=O)CC | -7.75% [at 35.3 µM] | –
8 | Cc1ncc([N+](=O)[O-])n1CC(C)O (configuration not stated) | 1.29% [at 35.3 µM] | –
9 | C[C@H]1[C@@H](c2ccccc2)NC(=O)N1C | 2.83% | –
10 | CC1CC(=O)CC(C)(C)C1 (configuration not stated) | -1.33% | –
11 | CC(C)OC(=O)OCOP(=O)(CO[C@H](C)Cn1cnc2c(N)ncnc21)OCOC(=O)OC(C)C | 2.99% [at 35.3 µM] | –
12 | Cn1c(=O)c2c(ncn2CCO)n(C)c1=O | -9.57% [at 35.3 µM] | –
13 | CN(C)CCCCl | 1.6% | –
14 | CC(C)Cn1cnc2c1c(=O)n(C)c(=O)n2C | 0.864% [at 35.3 µM] | –
15 | COP(=O)(O)OP(=O)(O)OC | -0.427% | –
16 | CCCc1ccc(O)cc1 | 12.3% | –
17 | O=C(CN1CCNCC1)NC1CCCCC1 | -3.26% [at 35.3 µM] | –
18 | N#CCC(=O)NN | -0.984% [at 35.3 µM] | –

Test: A CellTox Green Cytotoxicity Assay to monitor cytotoxicity in HepG2 cells - 8 hour (AID 1224890); also: nearly all actives have a fitted effect of over 45% in size
Conditions: CellTox Green fluorescence; series mostly up to 76.8 µM; cytotoxicity increase: at the top concentration
Procedure, shortened: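 Cells and non-lytic dye reagent are dispensed together (600 HepG2 cells/well) and incubated 5 h before DMSO compound transfer. Kinetic fluorescence is then recorded in the same wells during 40 h at 37 C.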

Row | SMILES | cytotoxicity increase
19 | CCC/C=C(\C=O)CC | -0.454%
20 | O=C(Cl)c1ccccc1[N+](=O)[O-] | -6.22%
21 | CCC(=O)CC | 5.59%
22 | CC(Oc1cc(Cl)ccc1Cl)C(=O)O (configuration not stated) | 1.62%
23 | CC1=C(C(=O)O)N2C(=O)[C@@H](NC(=O)[C@H](N)C3=CCC=CC3)[C@H]2SC1 | -4.56% [at 35.3 µM]
24 | CC(C)OC(=O)CCC(=O)OC(C)C | -9.33%
25 | COC(C)(OC)OC | -0.955%
26 | C[C@]12CCC(=O)C=C1CC[C@H]1[C@@H]3CC[C@](O)(C(=O)CO)[C@@]3(C)C[C@H](O)[C@@]12F | -4.34% [at 35.3 µM]
27 | C=C(C)[C@@H]1CC=C(C)CC1 | 1.12%
28 | COC(=O)/C=C\C(=O)O | -8.24%
29 | CCCSSCCC | 9.82%
30 | CC(=O)C(C)O (configuration not stated) | 1.48%
31 | Cc1ncc([N+](=O)[O-])n1CC(C)O (configuration not stated) | -1.09% [at 35.3 µM]
32 | C[C@H]1[C@@H](c2ccccc2)NC(=O)N1C | 0.586%
33 | CC1CC(=O)CC(C)(C)C1 (configuration not stated) | -5.64%
34 | CCCCOCC(C)O (configuration not stated) | -2.89%

Row | SMILES | cytotoxicity increase
35 | COc1cc(OC)nc(O[C@H](C(=O)O)C(OC)(c2ccccc2)c2ccccc2)n1 | 5.34% [at 35.3 µM]
36 | Cc1ccnc(N)c1 | -7.06%
37 | CC(C)OC(=O)OCOP(=O)(CO[C@H](C)Cn1cnc2c(N)ncnc21)OCOC(=O)OC(C)C | 2.03% [at 35.3 µM]
38 | CN(C)CCCCl | -7.83%
39 | CC(C)Cn1cnc2c1c(=O)n(C)c(=O)n2C | 5.87% [at 35.3 µM]
40 | C=CC(=O)CCCCC | -6.26%
41 | CC(=O)O[C@@H]1CC2CCC1(C)C2(C)C (some centres not stated) | 2.84%
42 | COP(=O)(O)OP(=O)(O)OC | -2.55%
43 | OC[C@H]1O[C@@H](O[C@@H]2[C@@H](CO)O[C@](O)(CO)[C@H]2O)[C@H](O)[C@@H](O)[C@H]1O | 1.33% [at 35.3 µM]
44 | [O-][n+]1cccc(/C(Cl)=N/OC[C@@H](O)CN2CCCCC2)c1 | 6.5% [at 35.3 µM]
45 | O=C(CN1CCNCC1)NC1CCCCC1 | 5.93% [at 35.3 µM]
46 | OCCN1CCOCC1 | -1.03%
47 | CCCC(=O)OCCC(C)CCC=C(C)C (configuration not stated) | -9.24%
48 | Cc1ccc(C(C)NC(=O)[C@@H](NC(=O)OC(C)C)C(C)C)cc1 (some centres not stated) | -0.158%
49 | O=C1CCCCO1 | -13.1%
50 | N#CCC(=O)NN | -3.18% [at 35.3 µM]

Test: qHTS assay to identify small molecule antagonists of the estrogen receptor alpha (ER-alpha) signaling pathway using the BG1 cell line in the presence of 0.1 nM 17-beta-estradiol - cell viability counter screen (AID 1259241); also: nearly all actives have a fitted effect of over 40% in size
Conditions: VM7Luc4E2 (BG1) viability, CellTiter-Fluor protease, 22 h, 0.1 nM estradiol agonist added; series mostly up to 92.4 µM; activity change, negative = cytotoxicity: at the top concentration
Procedure, shortened: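 Cells were plated and left 24 hr, compounds in DMSO were pinned in, 17beta-estradiol was added to 0.1 nM final, and after 22 hr CellTiter-Fluor reagent was added for 30 min before fluorescence was read.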

Row | SMILES | activity change, negative = cytotoxicity
51 | CCC/C=C(\C=O)CC | 0.163%
52 | O=C(Cl)c1ccccc1[N+](=O)[O-] | 0%
53 | CCC(=O)CC | 0%
54 | CC(Oc1cc(Cl)ccc1Cl)C(=O)O (configuration not stated) | 0.235%
55 | Nc1nc(-c2ccccc2)c(Br)c(=O)[nH]1 | 3.57% [at 42.5 µM]
56 | CC1=C(C(=O)O)N2C(=O)[C@@H](NC(=O)[C@H](N)C3=CCC=CC3)[C@H]2SC1 | 5.89% [at 42.5 µM]
57 | Nc1nnnn1-c1ccccc1 | 3.38% [at 42.5 µM]
58 | CC(C)OC(=O)CCC(=O)OC(C)C | -0.427%
59 | COC(C)(OC)OC | 0%
60 | C[C@]12CCC(=O)C=C1CC[C@H]1[C@@H]3CC[C@](O)(C(=O)CO)[C@@]3(C)C[C@H](O)[C@@]12F | 16% [at 42.5 µM]
61 | C=C(C)[C@@H]1CC=C(C)CC1 | 1.13%
62 | COC(=O)/C=C\C(=O)O | -2.72%
63 | CCCSSCCC | 0.643%
64 | CCC(=O)Oc1ccc2c(c1)CC[C@@H]1[C@@H]2CC[C@@]2(C)[C@H]1C[C@@H](OC(=O)CC)[C@@H]2OC(=O)CC | 4.82% [at 42.5 µM]
65 | CC(=O)C(C)O (configuration not stated) | -8.28%
66 | Cc1ncc([N+](=O)[O-])n1CC(C)O (configuration not stated) | 6.72% [at 42.5 µM]
67 | C[C@H]1[C@@H](c2ccccc2)NC(=O)N1C | 6.88%
68 | CC1CC(=O)CC(C)(C)C1 (configuration not stated) | 2.25%
69 | CCCCOCC(C)O (configuration not stated) | 0%

Row | SMILES | activity change, negative = cytotoxicity
70 | COc1cc(OC)nc(O[C@H](C(=O)O)C(OC)(c2ccccc2)c2ccccc2)n1 | -0.16% [at 42.5 µM]
71 | Cc1ccnc(N)c1 | -8.93%
72 | CC(C)OC(=O)OCOP(=O)(CO[C@H](C)Cn1cnc2c(N)ncnc21)OCOC(=O)OC(C)C | -0.62% [at 42.5 µM]
73 | Cn1c(=O)c2c(ncn2CCO)n(C)c1=O | 4.18% [at 42.5 µM]
74 | CN(C)CCCCl | 18.6%
75 | CC(C)Cn1cnc2c1c(=O)n(C)c(=O)n2C | 4.8% [at 42.5 µM]
76 | C=CC(=O)CCCCC | 3.81%
77 | CC(=O)O[C@@H]1CC2CCC1(C)C2(C)C (some centres not stated) | -1.65%
78 | COP(=O)(O)OP(=O)(O)OC | -2.99%
79 | CCCc1ccc(O)cc1 | -1.61%
80 | OC[C@H]1O[C@@H](O[C@@H]2[C@@H](CO)O[C@](O)(CO)[C@H]2O)[C@H](O)[C@@H](O)[C@H]1O | 1.72% [at 42.5 µM]
81 | [O-][n+]1cccc(/C(Cl)=N/OC[C@@H](O)CN2CCCCC2)c1 | 3.65% [at 42.5 µM]
82 | O=C(CN1CCNCC1)NC1CCCCC1 | 1.82% [at 42.5 µM]
83 | OCCN1CCOCC1 | 1.75%
84 | CCCC(=O)OCCC(C)CCC=C(C)C (configuration not stated) | 4.25%
85 | Cc1ccc(C(C)NC(=O)[C@@H](NC(=O)OC(C)C)C(C)C)cc1 (some centres not stated) | -16.9%
86 | O=C1CCCCO1 | -0.0891%
87 | N#CCC(=O)NN | 3.23% [at 42.5 µM]
